What all share (experiment): NCI-60 one-dose screen, 48 h (100 = growth as untreated, 0 = no growth, -100 = all killed)
What all share (settings): 10 µM unless noted

The subject of assay [1] is NCI-H23 lung.
The test system of assay [2] is NCI-H226 lung.
Assay [3] deals with NCI-H322M lung.
The test system of assay [4] is HOP-62 NSCLC.
Assay [5] deals with NCI-H460 lung.
The test system of assay [6] is HOP-92 NSCLC.
Assay [7] concerns NCI-H522 lung.
Assay [8] concerns A549/ATCC NSCLC.
The test system of assay [9] is 786-0 renal.
Assay [10] has as its system COLO 205 colon.
Assay [11] concerns DU-145 prostate.
Assay [12] concerns K-562 leukemia.
In assay [13] the test system is MALME-3M melanoma.
For assay [14], the system named is MDA-MB-231 breast.
Assay [15] deals with RXF 393 renal.
Assay [16] relates to SF-268 CNS.
In assay [17] the test system is SF-295 CNS.
In assay [18] the test system is SF-539 CNS.
The subject of assay [19] is UACC-257 melanoma.
In assay [20] the test system is M14 melanoma.

Each structure is given as a SMILES string. This is part of a sample that, as a whole, favours compounds with a hit. Of some 83,000 tested, about 20% had one in any assay.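 Treatment: one concentration, 48 hours, 96-well format. Scoring: percent growth, with anything below 10 considered active.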 A number with no mark means an inactive call. Calls of active or inactive are those of the source.

The values that follow come from PubChem BioAssay (NCI).

On to `O=C1Nc2ccccc2C2c3cccn3-c3ccccc3N12` (centres undefined), for which the growth in assay [1] is 81%; in assay [2] it was 89.5%; in assay [3], 83%; in assay [4], 58.2%; in assay [5] it was 88.9%; in [6], 57.8%. Moreover, the growth is 8.49% (active) in assay [7]; 61.7% in assay [8]; 87.8% in assay [9]; 60.5% in [10]; 94.8% in [11]; 23.9% in assay [12]. For the same molecule, the growth in [13] was 71.7%; in assay [14], 47.1%; in assay [15] it was 51.7%; in [16], 79%; in [17], 78.6%; in [18] it was 83.2%. For the same molecule, the values for the growth in assay [19] and in [20] were 77.6% and 53%, respectively.
On to `O=C1Nc2ccccc2/C1=C/c1cn(C[C@@H](O)Cn2c3ccccc3c(=O)c3ccccc32)c2ccccc12`, for which the growth in assay [1] was 84.1%; in assay [2], 63.1%; in assay [3], 75.9%; in [4], 62.2%; in assay [5], 74.3%; in assay [6] it was 52.9%. The growth in assay [7] is 55.5%; in assay [8], 71.6%; in assay [9] it was 86.4%; in assay [10], 84.1%; in assay [11], 105%; in [12] it was 68.4%. Moreover, the growth in assay [13] is 81.3%; in assay [14], 50.2%; in assay [15] it was 76.8%; in [16] it was 72.8%; in assay [17], 81.6%; in [18] it was 84.7%. In addition, the growth in [19] was 100%; in [20], 69.7%.
Regarding `Cc1nc2sc(C(=O)Nc3cccc(Cl)c3)c(N)c2cc1C(O)c1ccccc1` (centres undefined), the growth in [1] was 32%; in assay [2], 54.1%; in assay [3] it was 60.2%; in assay [4], 45.3%; in [5], 6.05% (active); in assay [6], 77.2%. Besides, the growth in assay [7] was 3.93% (active); in [8], 21.1%; in assay [9], 36.8%; in [10], 20.8%; in assay [11], 19.7%; in assay [12], 6.94% (active). For the same molecule, the growth in assay [13] was 49.7%; in assay [14] it was 22.3%; in assay [15] it was 27.7%; in assay [16], 42.3%; in assay [17] it was 28.8%; in assay [18] it was -3.45% (active). The growth in [19] is 35%; in [20], 15%.
For `CCCCCCCCn1ccc2cc(NC(=O)Cn3cc(CN4CCCCCC4)nn3)ccc21`, the growth in assay [1] was 52.3%; in [2], 38.6%; in assay [3], 26.7%; in assay [4], 55.7%; in assay [5] it was -58.7% (active); in [6], 24%. The growth in assay [7] was 52.4%; in [8], 50.6%; in [9] it was -71.9% (active); in assay [10], -70.1% (active); in assay [11], 30.7%; in assay [12] it was -62.2% (active). The growth was -88.6% (active) in assay [13]; -26% (active) in assay [14]; 29.2% in assay [15]; 15.5% in [16]; -71.3% (active) in assay [17]; -73.9% (active) in assay [18]. Also, the growth in [19] was -49.2% (active); in assay [20] it was -68.3% (active).
With `Cc1nn(-c2ccccc2)c(/N=C/N(C)C)c1/C=C/C(=O)c1ccc(Cl)cc1`, the growth in [1] was 96.9%; in [2] it was 98.3%; in assay [3], 101%; in assay [4] it was 93.2%; in [5], 103%; in assay [6], 78%. Also, the growth is 78.4% in [7]; 108% in assay [8]; 103% in assay [9]; 110% in [10]; 122% in [11]; 59.6% in assay [12]. The growth in assay [13] was 90.1%; in assay [14], 77.2%; in assay [15], 97.8%; in assay [16] it was 118%; in assay [17] it was 106%; in [18], 101%. Further, the growth in [19] was 119%; in [20] it was 94.7%.
`CCN(CC)CCOc1ccc(Nc2ncc3cc(-c4ccc(O)cc4)c(=O)n(C)c3n2)cc1`: the growth in [1] is 69.8%; in [2], 43.8%; in assay [3], 47.7%; in assay [4] it was 49.9%; in [5] it was 78.9%; in assay [6], 76.6%. Moreover, the growth is 27.3% in [7]; 49% in [8]; -76.5% (active) in [9]; 38.4% in [10]; 85.5% in assay [11]; -53.5% (active) in assay [12]. Further, the growth was -43.8% (active) in [13]; 43.1% in assay [14]; -5.94% (active) in assay [15]; 45% in assay [16]; 98.5% in [17]; -1.13% (active) in assay [18]. For the same molecule, the growth was 66.6% in [19] and 57.5% in assay [20].
Consider `COc1ccc(C2=CN3CC=CCC3CC2=O)cc1` (centres undefined), for which the growth is 106% in assay [1]; 99.9% in [2]; 113% in [3]; 87.8% in [4]; 108% in [5]; 92.1% in assay [6]. Besides, the growth in assay [7] is 66.9%; in assay [8] it was 75%; in [9] it was 101%; in assay [10], 113%; in [11], 100%; in assay [12], 105%. For the same molecule, the growth is 116% in assay [13]; 98.3% in assay [14]; 100% in assay [15]; 101% in assay [16]; 104% in assay [17]; 104% in [18]. In addition, the growth was 71.6% in [19] and 99.5% in assay [20].
As for `CCOC(=O)c1c(-c2ccccc2)n2c(=O)cc(C)c3c(O)c(O)cc1c32`, the growth in [1] is 66.2%; in [2], 84.6%; in [3], 50.3%; in assay [4] it was 39.4%; in assay [5], 20.3%; in assay [6], 47%. Also, the growth is 66.2% in assay [7]; 43.1% in assay [8]; 62.7% in assay [9]; 86.9% in [10]; 76.9% in assay [11]; 53.4% in [12]. Besides, the growth was 64.7% in assay [13]; 76.3% in assay [14]; 76.3% in assay [15]; 52.2% in assay [16]; 59.9% in [17]; 75.7% in assay [18]. For the same molecule, the growth in assay [19] was 69.7%; in assay [20], 66.2%.
In the case of `O=C(Cn1nnc2ccccc21)Nc1ccc(-c2nc3ccccc3s2)cc1`, the growth is 80.7% in assay [1]; 67.5% in assay [2]; 103% in [3]; 101% in assay [4]; 83% in assay [5]; 73.1% in assay [6]. Besides, the growth is 79.3% in [7]; 93.6% in assay [8]; 95% in assay [9]; 105% in assay [10]; 74% in assay [11]; 55.2% in assay [12]. The growth is 96.9% in assay [13]; 94.7% in assay [14]; 99.9% in assay [15]; 92.4% in [16]; 84.7% in [17]; 71.2% in assay [18]. For the same molecule, the growth is 94.5% in assay [19] and 90.6% in assay [20].
With `O=C(Nc1nc(C(=O)N2CCN(C(c3ccccc3)c3ccccc3)CC2)cs1)c1ccc(NC2CCCCC2)c([N+](=O)[O-])c1`, the growth in assay [1] was 77.2%; in assay [2], 60.1%; in [3], 91.6%; in assay [4], 90.9%; in assay [5], 99.6%; in assay [6], 63.7%. In addition, the growth in assay [7] was 67.3%; in [8], 93.2%; in assay [9], 87.7%; in assay [11] it was 98.9%; in assay [12], 83.9%; in assay [13] it was 89.4%. Moreover, the growth in assay [14] was 70.5%; in assay [15] it was 85%; in assay [16], 86.3%; in [17] it was 69.9%; in assay [18], 93.3%; in assay [19], 89.4%. The growth in assay [20] was 77.8%.
With `C[C@@H]1O[C@@H](O[C@@H]2C[C@H](c3ccc4c(c3O)C(=O)C3=C(C4=O)[C@@]4(O)C(=O)C[C@](C)(O)C[C@@]4(O)C=C3)O[C@H](C)[C@H]2O)C[C@H](O)[C@@H]1O`, the growth in assay [1] is 93.2%; in assay [2], 101%; in assay [3], 108%; in [4] it was 107%; in assay [5], 98.5%; in assay [6], 120%. The growth was 82.8% in assay [7]; 94.7% in assay [8]; 101% in [9]; 104% in [11]; 91.3% in assay [12]; 90.7% in [13]. Also, the growth in [14] is 102%; in [15], 106%; in [16], 91.1%; in assay [17], 108%; in assay [18], 101%; in assay [19] it was 101%.
`CC1O[C@@H]2C[C@@](O)([C@H]1O)n1c3ccccc3c3c4c(c5c6ccccc6n2c5c31)C(=O)NC4=O` (some centres undefined): the growth in assay [1] is 33.7%; in [2] it was 37.2%; in assay [3], 62.8%; in assay [4], 13.4%; in assay [5] it was 11.3%; in assay [6] it was 121%. Besides, the growth is 30.7% in assay [7]; 48.8% in [9]; 11.2% in [10]; 57.8% in assay [11]; 30% in assay [12]; 50.3% in assay [13]. For the same molecule, the growth in [14] is 57.8%; in assay [15], 49.2%; in assay [16] it was 49.8%; in assay [17], 19.2%; in assay [18], 33.2%; in assay [19], 47.9%. The growth in assay [20] was 25.7%.
For the molecule `C#CCn1cnc2c(Nc3cccc(NC(=O)CCl)c3)ncnc21`, the growth in assay [1] is 38.1%; in assay [2] it was 51.4%; in assay [3], 81.1%; in [4] it was 43.5%; in assay [5] it was 21.8%; in [6], 35.3%. The growth was -19.1% (active) in assay [7]; 44.8% in assay [8]; 49.2% in [9]; 43.6% in assay [11]; 13.2% in [12]; 34.4% in assay [13]. Further, the growth in assay [14] was 18.4%; in assay [15], 54.6%; in assay [16], 35.3%; in assay [17] it was 59.7%; in [18] it was 45.4%; in [19], 28.4%. Further, in assay [20], the growth is 24.4%.
As to `CC1=C(C(=O)n2c3ccccc3c3ccccc32)C(c2cccc([N+](=O)[O-])c2)C(C(=O)n2c3ccccc3c3ccccc32)=C(C)N1`, the growth in assay [1] is 91.9%; in assay [2] it was 96.9%; in assay [3] it was 98.4%; in [4] it was 102%; in assay [5], 102%; in assay [6], 93.8%. The growth in assay [7] is 101%; in [8] it was 102%; in [9] it was 103%; in assay [11] it was 103%; in [12], 95.8%; in assay [13], 88.9%. Moreover, the growth in assay [14] was 85%; in assay [15], 111%; in assay [16], 89.3%; in assay [17] it was 102%; in assay [18], 98.6%; in [19], 106%. In addition, the growth in assay [20] was 100%.
